Bioassay records deposited in PubChem by National Center for Advancing Translational Sciences (NCATS).
This is a sample that favours compounds with a hit; in the whole collection about 0.38% have one here.
EPAC2 ag: qHTS for Agonist of cAMP-regulated guanine nucleotide exchange factor 4 (EPAC2): primary screen; Rap guanine nucleotide exchange factor 4 (Homo sapiens), Q8WZA2; EPAC2 activation, biochemical qHTS; response scale: 100% = 6.5 mM cAMP response; Potency, µM (top dose mostly 154 µM), for the others: at the highest dose activation, actives largely listed as activators; actives 0.079% (n = 360,000); AID 720711, 2013; also: nearly all actives have a fitted effect of over 50% in size
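Setup: EPAC2 100 nM, labeled Rap1B complex 250 nM, free GDP 50 uM. Compound titrations pinned in, brief spin, 5 min room temperature incubation. Kinetic fluorescence read over 30 min, normalized to 6.5 mM cAMP.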
EPAC1 antag: qHTS for Antagonist of cAMP-regulated guanine nucleotide exchange factor 3 (EPAC1): primary screen; Rap guanine nucleotide exchange factor 3 (Homo sapiens), O95398; EPAC1 GEF assay, Rap1b-BODIPY-GDP exchange fluorescence; Potency, µM (top dose mostly 115 µM), without a hit: top-dose activity change, negative = inhibition, usual class: inhibitors; actives 0.14% (n = 360,000); AID 720709, 2013;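 also: plate controls were vehicle for no effect and positive control for full effect; nearly all actives have a fitted effect of over 50% in size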
Target sequence (O95398 whole entry, looked up): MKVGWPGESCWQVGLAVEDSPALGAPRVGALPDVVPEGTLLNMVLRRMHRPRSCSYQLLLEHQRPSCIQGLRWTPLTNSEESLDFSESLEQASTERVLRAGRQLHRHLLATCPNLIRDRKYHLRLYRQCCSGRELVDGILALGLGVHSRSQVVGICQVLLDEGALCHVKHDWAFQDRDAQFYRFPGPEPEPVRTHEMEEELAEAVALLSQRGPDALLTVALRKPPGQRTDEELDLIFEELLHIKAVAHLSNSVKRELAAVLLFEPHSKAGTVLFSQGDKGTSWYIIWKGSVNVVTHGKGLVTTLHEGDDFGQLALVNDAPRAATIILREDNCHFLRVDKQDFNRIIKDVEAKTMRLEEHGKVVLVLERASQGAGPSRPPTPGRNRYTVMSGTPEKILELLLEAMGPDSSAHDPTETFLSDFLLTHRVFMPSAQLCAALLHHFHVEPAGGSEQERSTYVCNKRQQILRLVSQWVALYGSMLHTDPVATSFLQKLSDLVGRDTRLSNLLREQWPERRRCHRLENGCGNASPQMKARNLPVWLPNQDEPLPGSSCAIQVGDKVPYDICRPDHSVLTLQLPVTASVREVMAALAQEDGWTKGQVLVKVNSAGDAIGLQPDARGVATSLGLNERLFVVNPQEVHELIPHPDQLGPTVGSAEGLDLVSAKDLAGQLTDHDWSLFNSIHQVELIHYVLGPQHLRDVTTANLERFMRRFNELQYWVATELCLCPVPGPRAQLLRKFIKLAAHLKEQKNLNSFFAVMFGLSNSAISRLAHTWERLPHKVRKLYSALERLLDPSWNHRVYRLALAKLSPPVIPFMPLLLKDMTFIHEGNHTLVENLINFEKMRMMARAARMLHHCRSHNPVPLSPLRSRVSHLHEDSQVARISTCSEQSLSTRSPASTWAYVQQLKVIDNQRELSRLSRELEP
EPAC2 antag: qHTS for Antagonist of cAMP-regulated guanine nucleotide exchange factor 2 (EPAC2): primary screen; Potency, µM (series often up to 114 µM), for the others: at the top dose activity, negative = inhibition, most hits filed as inhibitors; actives 0.18% (n = 360,000); EPAC2 GEF exchange of Rap1B-BODIPY-GDP, fluorescence; Rap guanine nucleotide exchange factor 4 (Homo sapiens), Q8WZA2; also: % is scaled to controls: 0 for no effect and ±100 for the full control effect; nearly all actives have a fitted effect of over 45% in size
EPAC1 ag: qHTS for Agonist of cAMP-regulated guanine nucleotide exchange factor 3 (EPAC1): primary screen; EPAC1 agonist qHTS, biochemical assay; response scale: 100% = response to 6.5 mM cAMP; Potency, µM (top dose mostly 154 µM), for inactives: at the highest dose activation, usual class: activators; actives 0.073% (n = 360,000); AID 720707, 2013; also: nearly all actives have a fitted effect of over 60% in size
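Read-out is the fluorescence drop as BODIPY-GDP leaves Rap1B (480 nm excitation, 540 nm emission), recorded every 5 minutes over 30 minutes. Reactions held 100 nM EPAC1, 250 nM Rap1B–BODIPY-GDP and 50 uM GDP, with 6.5 mM cAMP setting full activation.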
Active calls of the source: *; i = inactive; ? = inconclusive. Calls follow the shape of the dose curve; as a rule, active = well fitted curve in the direction sought with a large enough effect; inconclusive = small, poorly fitted or top-dose-only effect, or another doubt; inactive = no such curve, though single readings can be large; an effect the other way counts as inactive or inconclusive. Potency is read from the fitted curve at half-maximal effect.

SMILES | EPAC2 ag | EPAC1 antag | EPAC2 antag | EPAC1 ag
COc1ccc(S(=O)(=O)Nc2cc([N+](=O)[O-])ccc2OC)cc1 | 2% | ? | 9% | -2%
CC1(C)c2[nH]c3ccccc3c2C[C@@H]2C(=O)N(Cc3ccccc3F)C(=O)N21 | ? | -11% | 5% | 2%
N#CC(C#N)=NNc1ccc(S(N)(=O)=O)cc1 | -1% | 56µM* | -28% | 0%
O=C(Nc1ccc(Br)cc1C(=O)O)c1ccc2c(c1)C(=O)N(Cc1ccccc1)C2=O | 0% | ? | 0% | 13%
CCN(CC)c1ccc(N=Cc2c(O)n(CCc3ccc(OC)c(OC)c3)c(=O)[nH]c2=O)cc1 | 100µM* | -19% | 4% | 16%
CCN(CC)c1ccc(N=Cc2c(O)n(-c3cc(OC)ccc3OC)c(=O)[nH]c2=O)cc1 | 79µM* | -8% | 32% | ?
CCCNC(=O)C1(C)CCN(Cc2ccc3ccccc3c2Br)C1 (stereo not given) | 13% | ? | -13% | 7%
COCCNC(=O)c1c(N)n(CCC(C)C)c2nc3ccccc3nc12 | 5% | 45µM* | 79µM* | -4%
CC(Nc1cc(C)cc(C)c1)=[N+](C)CCNS(=O)(=O)c1ccc(Cl)cc1 | -4% | ? | 9% | 8%
O=C(O)Cn1cc(/C=C2\C(=O)NC(=O)N(c3ccc(Cl)cc3)C2=O)c2ccccc21 | 4% | -24% | -24% | 5%
Nc1ccc2ccccc2c1 | -6% | -1% | 6% | -5%
COC(=O)c1cn(Cc2ccc(F)cc2)c2ccccc12 | 1% | -2% | ? | 4%
Cn1cc(/C=C2\C(=O)NC(=O)N(c3ccccc3)C2=O)c2ccccc21 | 100µM* | -9% | 44% | -1%
COC(=O)c1cn(C(=O)c2cccc3ccccc23)c2ccccc12 | 14% | -6% | 8.9µM* | 9%
CC(=O)OC1CC(OC2C(O)CC(OC3C(O)CC(OC4CCC5(C)C(CCC6C5CC(O)C5(C)C(C7=CC(=O)OC7)CCC65O)C4)OC3C)OC2C)OC(C)C1OC1OC(CO)C(O)C(O)C1O (stereo not given) | 112µM* | -2% | 89µM* | -16%
O=c1oc2ccccc2c(O)c1C(c1ccc([N+](=O)[O-])cc1)c1c(O)c2ccccc2oc1=O | -14% | 50µM* | 50µM* | -15%
COc1ccc(CCn2c(O)c(C=Nc3ccc(F)cc3)c(=O)[nH]c2=O)cc1OC | 0% | -10% | -1% | 2%
C[C@H]1COC2=C1C(=O)C(=O)c1c2ccc2c1CCCC2(C)C | 1% | 45µM* | 7% | -43%
CCC(C)/C=C(C)/C=C/C1=CC2=C(Cl)C(=O)C(C)(OC(C)=O)C(=O)C2=CO1 (stereo not given) | -1% | ? | -13% | -24%
O=C(O)CSCC(=O)N(Cc1ccccc1)c1nc(-c2ccccc2)c(-c2ccccc2)s1 | 19% | ? | ? | 18%
O=S(=O)(c1ccc(Cl)cc1)N1CCC(n2cnc3cc(C(F)(F)F)ccc32)CC1 | -3% | ? | -18% | 4%
Cn1c(O)c(/C=N/NC(=O)c2ccncc2)c(=O)n(C)c1=S | 9% | 0% | 5% | 15%
C=C1C(=O)O[C@@H]2C[C@@H](C)[C@@H]3C=CC(=O)[C@@]3(C)[C@@H](OC(=O)CC(=O)O[C@H]3[C@@H]4C(=C)C(=O)O[C@@H]4C[C@@H](C)[C@@H]4C=CC(=O)[C@]43C)[C@H]12 | -5% | 40µM* | ? | -22%
O=C1C(=O)c2cccc3cccc1c23 | 1% | 14% | -3% | -6%
CCn1c(O)c(/C=N/NC(=O)c2ccncc2)c(=O)n(CC)c1=S | ? | 69% | 8% | 56µM*
SMILES | EPAC2 ag | EPAC1 antag | EPAC2 antag | EPAC1 ag
Oc1ccc(Cl)cc1Sc1cc(Cl)ccc1O | 3% | ? | 35µM* | 3%
CCOP(=O)(OCC)C(Cc1ccc(OC)c(OC)c1)N=C(c1ccccc1)c1ccccc1 (stereo not given) | -1% | -19% | ? | -20%
Cc1nc2c(=O)n(C)c(=O)nc-2n(C)n1 | ? | 100µM* | ? | -1%
Cc1cc(C(=O)OCC(=O)NC(=O)c2cccn2C)c2ccccc2n1 | 0% | -12% | ? | 6%
Cc1ccc(C=C2C(Cl)=C(Cl)C(Cl)=C2Cl)cc1 | -11% | ? | 0% | -5%
Cc1ccc([C@@H]2CC(=O)[C@@H]3CN(S(=O)(=O)c4ccccc4C)[C@H](c4ccc(Cl)cc4)C[C@@H]3N2S(=O)(=O)c2ccc(C)cc2)cc1 | 12% | -1% | 6% | 7%
CC[C@H](C)/C=C(C)/C=C/C1=CC2=C(Cl)C(=O)[C@@](C)(OC(C)=O)C(=O)C2=CO1 | 8% | 35µM* | 3.5µM* | 7%
CC(=O)C1=C(O)C2(C)c3c(O)c(C)c(O)c(C(C)=O)c3OC2CC1=O (stereo not given) | 6% | 5% | 14µM* | 13%
O=C(c1cc(-c2ccc(Cl)cc2)n(-c2ccc(Cl)cc2Cl)n1)N1CCOCC1 | 10µM* | -4% | -17% | 8%
Oc1c(Cl)cccc1Cc1cc(Cl)cc(Cl)c1O | 0% | 79µM* | 22µM* | 0%
Cc1cc(/C=C2\C(=O)NC(=O)N(c3ccc(Cl)cc3)C2=O)c(C)n1-c1sc2c(c1C#N)CCCC2 | -11% | 50µM* | -10% | -9%
O=[N+]([O-])c1ccc(N(CCO)CCO)c2c1no[n+]2[O-] | -114% | 56µM* | ? | -111%
CN1CCN(c2ccc([N+](=O)[O-])c3no[n+]([O-])c23)CC1 | -66% | ? | -10% | -89%
O=C1C(=O)c2ccccc2-c2ccccc21 | 21% | 8.9µM* | ? | -17%
C[n+]1c2cc(N)ccc2cc2ccc(N)cc21 | 100µM* | i | i | 50µM*
O=P(Nc1cccnc1)(Oc1ccccc1Cl)Oc1ccccc1Cl | 6% | -14% | 56µM* | 6%
CCOP(=O)(OCC)c1ccc2c(c1)C(=O)c1ccccc1CC2 | 2% | -2% | ? | 0%
CC1(C)c2[nH]c3ccccc3c2C[C@H]2C(=O)N(Cc3ccccc3F)C(=O)N21 | 12% | -22% | ? | -4%
CC(C)c1ccc(C(c2c(O)c3ccccc3oc2=O)c2c(O)c3ccccc3oc2=O)cc1 | 1% | ? | 45µM* | -7%
CC(C)c1ccc(NC(=O)Nc2nc(C(N)CCc3ccccc3)cs2)cc1 (stereo not given) | 11% | 0% | 54% | -8%
CC(OC(=O)COc1ccc(Nc2ccccc2)cc1)C(=O)N(C)c1ccccc1 (stereo not given) | 8% | -27% | ? | -39%
